This is an account of results in PubChem BioAssay (Tox21).

SMILES strings stand for the structures. Values joined by “and” are separate entries in the source; they are usually repeats but may differ in a detail not shown here. Identical values can stand only once. Records with an inconclusive call do not appear. Where a call stands in place of a potency, no number is given. Active and inactive are the calls of the source. Calls follow the shape of the dose curve; as a rule, active = well fitted cell-killing curve with a large enough effect in the repeat runs; inconclusive = weak or mixed curves, or effect the other way; inactive = flat fitted curve, though single readings scatter.
Potency is read from the fitted curve at half-maximal effect.

The assay in a line: qHTS assay to identify small molecule antagonists of the estrogen receptor alpha (ER-alpha) signaling pathway using the BG1 cell line in the presence of 0.1 nM 17-beta-estradiol - cell viability counter screen (AID 1259241). Also: nearly all actives have a fitted effect of over 40% in size. Conditions: VM7Luc4E2 (BG1) viability, CellTiter-Fluor protease, 22 h, 0.1 nM estradiol agonist added; series mostly up to 92.4 µM. The method, boiled down: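 Following 5 days in phenol red-free medium with charcoal-stripped serum, VM7Luc4E2 cells received test compounds alongside 0.1 nM 17beta-estradiol (final) at 37C for 22 hr. Live cells were then quantified via protease-substrate fluorescence.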
With `NS(=O)(=O)O`, the Potency entry was “inactive”. The result for `C=CCc1ccc(O)c(OC)c1` reads “inactive”. The result for `C/C=C/C=C/C(=O)O` reads “inactive”.

As for `CN(C)CCOC(C)(c1ccccc1)c1ccccn1` (configuration not stated), the Potency entry is “inactive”. On to `COc1ccc2c(c1)c(CC(=O)O)c(C)n2C(=O)c1ccc(Cl)cc1`, for which the Potency result was “inactive”. The result for `O=C(O)CC(O)C(=O)O` (configuration not stated) reads “inactive”; that for `Cc1c(C(=O)O)c(O)cc2c1C(=O)c1c(O)c([C@@H]3O[C@H](CO)[C@@H](O)[C@H](O)[C@H]3O)c(O)c(O)c1C2=O`, 33.5 µM (active) and 21.7 µM (active). The result for `CCCCC1(COC(=O)CCC(=O)O)C(=O)N(c2ccccc2)N(c2ccccc2)C1=O` reads “inactive”; that for `Cc1ncc([N+](=O)[O-])n1CCO`, “inactive”. `CCCCOC(=O)c1ccc(O)cc1`: the Potency result is “inactive”. The result for `CC(=O)C(=O)O` reads “inactive”. The result for `CC(C)c1c(C(=O)Nc2ccccc2)c(-c2ccccc2)c(-c2ccc(F)cc2)n1CC[C@@H](O)C[C@@H](O)CC(=O)O` reads “inactive”; that for `CN(C)CCOC(c1ccccc1)c1ccccc1`, “inactive”. The result for `CCCC[P+](CCCC)(CCCC)CCCC` reads “inactive”; that for `C=C(C)C(=O)OCC(C)O` (configuration not stated), “inactive”; that for `Nc1ccc(S(N)(=O)=O)cc1`, “inactive”. As for `CCOC(N)=O`, the Potency entry is “inactive”.
